# Test results as given in the supplement of paper PMC7057948, “A genome-wide approach for identification and characterisation of metabolite-inducible systems” (Nature Communications, 2020).
# Tested on: HpdA/P_H16_RS24175 L-tyrosine biosensor (pEH158)
# Test: relative induction of RFP reporter vs primary effector (background-corrected); higher = stronger activation of the biosensor
# Conditions: inducer concentration 5 mM; 6 h; Cupriavidus necator H16; minimal medium + 0.4% gluconate
# Experimental: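 C. necator H16 strains, each carrying one of 21 transcription factor/inducible promoter–mRFP biosensor plasmids, were grown in minimal medium in 96-well plates (robotic platform). Each was exposed to 46 structurally or metabolically related compounds at 5 mM at 30 °C. OD-normalised RFP fluorescence was read 6 h later and expressed as relative induction (%) = 100 × (FL compound − FL uninduced)/(FL primary inducer − FL uninduced); mean of n=4.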
# 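Also: RFP excited at 585 nm with emission read at 620 nm, culture medium blanks subtracted from fluorescence and absorbance prior to normalisation.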
row,Structure (SMILES),relative induction of RFP reporter [%]
1,O=c1cc[nH]c(=O)[nH]1 [uracil],-0.0253
2,CCCC(=O)O [butyric acid],-0.166
3,O=C(O)[C@@H](O)[C@@H](O)[C@H](O)[C@@H](O)C(=O)O [glucarate],-0.0077
4,CCC(=O)O [propanoate],-0.0944
5,C[C@H](O)C(=O)O [L-lactate],-0.188
6,Oc1ccc(O)cc1 [hydroquinone],0.0801
7,Cn1cnc2c1c(=O)[nH]c(=O)n2C [theobromine],0.0337
8,CC(N)CC(=O)O (stereo not given) [3-aminobutanoate],-0.135
9,O=C(O)c1cccnc1 [nicotinate],-0.141
10,Oc1ccccc1 [phenol],-0.0814
11,O=C(O)CNC(=O)c1ccccc1 [N-benzoylglycine],-0.186
12,"O=C(O)c1c(O)cccc1O [2,6-dihydroxybenzoate]",0.0687
13,N[C@@H](Cc1c[nH]c2ccccc12)C(=O)O [L-tryptophan],0.00902
14,N[C@@H](CC(=O)O)C(=O)O [L-aspartate],-0.107
15,NC(=O)CC[C@H](N)C(=O)O [L-glutamine],-0.216
16,NCCc1ccc(O)c(O)c1 [dopamine],-0.023
17,NCC(=O)O [glycine],-0.0404
18,O=C(O)C(O)c1ccccc1 (stereo not given) [mandelic acid],0.0552
19,O=S(=O)(O)CCO [isethionate],-0.112
20,O=c1[nH]cnc2nc[nH]c12 [hypoxanthine],-0.0963

row,Structure (SMILES),relative induction of RFP reporter [%]
1,O=C(O)/C=C/C(=O)O [fumarate],-0.0945
2,O=C(O)C(O)C(=O)O [tartronic acid],-0.0907
3,O=C(O)C1=C[C@@H](O)[C@@H](O)[C@H](O)C1 [shikimate],0.167
4,O=CC(=O)O [glyoxylate],-0.0503
5,"NC(C(=O)O)c1ccccc1 (racemic) [D,L-2-phenylglycine]",0.0147
6,O=C(O)CCC(=O)O [succinate],-0.126
7,O=C(O)c1ccc(O)cc1 [4-hydroxybenzoate],-0.0931
8,O=C(O)CC(CC(=O)O)C(=O)O [tricarballylate],-0.173
9,CC(=O)CCC(=O)O [levulinic acid],-0.244
10,O=C(O)C[C@H](O)C(=O)O [L-malate],-0.0258
11,C[C@H](N)C(=O)O [L-alanine],-0.194
12,Cn1c(=O)c2c(ncn2C)n(C)c1=O [caffeine],0.103
13,O=C(O)c1cc(=O)c2ccccc2[nH]1 [kynurenate],-0.151
14,NCC(O)C(=O)O (stereo not given) [3-amino-2-hydroxypropanoate],-0.0973
15,"NCC(N)C(=O)O (stereo not given) [2,3-diaminopropanoate]",0.123
16,OC[C@@H](O)[C@@H](O)[C@H](O)[C@H](O)CO [D-mannitol],-0.117
17,O=C(O)C1CCCC1 [cyclopentane-1-carboxylate],0.108
18,O=C(O)C1=CCCCC1 [cyclohexene-1-carboxylate],0.0248
19,Oc1cccc(O)c1 [resorcinol],-0.0108
20,O=C(O)CC(=O)C(=O)O [oxaloacetate],-0.115
